Reference: PubChem BioAssay (NCI)
About 83,000 compounds went through this panel and 20% of them were active in at least one assay; those are over-represented in the sample as a whole.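 Step 1: grow cells in 96-well plates. Step 2: add test compound at a single concentration. Step 3: incubate 48 h. Step 4: record percent growth.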 Values without a mark were called inactive. The source made the active and inactive calls. How the source made its calls: active means growth percent below 10; inactive means the rest.

Columns and labels:
Assay in all cases: NCI-60 one-dose screen, 48 h (100 = growth as untreated, 0 = no growth, -100 = all killed)
Conditions in all cases: 10 µM
EKVX NSCLC = test system: EKVX NSCLC
SN12C renal = test system: SN12C renal
UO-31 renal = test system: UO-31 renal
TK-10 renal = test system: TK-10 renal
CAKI-1 renal = test system: CAKI-1 renal
A498 renal = test system: A498 renal
CCRF-CEM leukemia = test system: CCRF-CEM leukemia
MOLT-4 leukemia = test system: MOLT-4 leukemia
SR leukemia = test system: SR leukemia
RPMI-8226 leukemia = test system: RPMI-8226 leukemia
OVCAR-8 ovarian = test system: OVCAR-8 ovarian
OVCAR-4 ovarian = test system: OVCAR-4 ovarian
SK-OV-3 ovarian = test system: SK-OV-3 ovarian
IGROV1 ovarian = test system: IGROV1 ovarian
OVCAR-3 ovarian = test system: OVCAR-3 ovarian
HS 578T breast = test system: HS 578T breast
NCI/ADR-RES ovarian = test system: NCI/ADR-RES ovarian
T-47D breast = test system: T-47D breast
ACHN renal = test system: ACHN renal
OVCAR-5 ovarian = test system: OVCAR-5 ovarian

SMILES	growth (EKVX NSCLC) [%]	growth (SN12C renal)	growth (UO-31 renal)	growth (TK-10 renal)	growth (CAKI-1 renal)	growth (A498 renal)	growth (CCRF-CEM leukemia)	growth (MOLT-4 leukemia)	growth (SR leukemia)	growth (RPMI-8226 leukemia)	growth (OVCAR-8 ovarian)	growth (OVCAR-4 ovarian)	growth (SK-OV-3 ovarian) [%]	growth (IGROV1 ovarian)	growth (OVCAR-3 ovarian)	growth (HS 578T breast) [%]	growth (NCI/ADR-RES ovarian)	growth (T-47D breast) [%]	growth (ACHN renal) [%]	growth (OVCAR-5 ovarian)
O=C1ON=[N+](c2ccc(Cc3ccc([N+]4=NOC(=O)C4CN4CCOCC4)cc3)cc2)C1CN1CCOCC1 (centres undefined)	69.9	80.3%	44.3%	74.5%	49.3%	53.7%	63.9%	68.4%	23%	60.5%	80.9%	53.9%	88	62.3%	89.1%	64	63.4%	56.1	–	–
N=c1c2c(-c3ccccc3)c(-c3ccccc3)n(Cc3ccccc3)c2ncn1CCCO	36.5	40.3%	-0.199% (active)	–	13.9%	17.6%	28.9%	-10.9% (active)	-33.5% (active)	18.7%	32.5%	35.7%	70.7	8.33% (active)	8.78% (active)	46	42.9%	65.9	26.1	55.6%
O=c1[nH]c2ccc(Cl)cc2c2ccccc12	41.8	87.8%	20.2%	–	43.2%	–	99.3%	119%	75.4%	–	77.5%	-3.77% (active)	39.4	29.5%	87%	75.1	–	10.4	48.9	84.2%
O=C1N=NC2=C1c1c3ccccc3c(O)n1CC2	96.1	105%	90%	104%	–	94.9%	97.1%	104%	103%	101%	101%	106%	100	117%	127%	147	105%	103	–	–
CC(=O)[C@H]1CC[C@H]2[C@@H]3CCC4=CC(=O)C=C[C@]4(C)[C@H]3CC[C@]12C	60.1	95.9%	88.5%	106%	87.8%	60.4%	87.2%	87.1%	84.4%	68%	92.4%	87.2%	104	94.8%	106%	96.2	98.4%	86.8	–	93.2%
Cc1ccc(NC(=O)Nc2c(Cl)cccc2Cl)cn1	58.8	105%	72.1%	128%	–	106%	69.5%	86.9%	59.1%	62.9%	111%	135%	116	85.9%	106%	97.8	105%	96.8	–	119%
O=C(NC(Cc1ccc(O)cc1)C(=O)N=Nc1c(O)[nH]c2ccccc12)c1ccccc1 (centres undefined)	97.3	97.6%	74.9%	–	98.9%	109%	89.6%	92.1%	92.7%	112%	93.9%	95.7%	103	108%	103%	101	98.7%	107	114	110%
CCCCCCN(CCCCCC)CC(O)c1ccc2c3c(cccc13)CC2 (centres undefined)	71.5	61.4%	32%	–	59.6%	24.5%	–	53.3%	21.7%	27.5%	68.4%	72.4%	69.9	39.4%	80.6%	69.1	56.5%	30.2	53.8	48.9%
CC(C)(C)NC/C(=C\c1ccccc1)C(=O)c1ccccc1	24.7	-45.8% (active)	-83.3% (active)	0.816% (active)	-7.54% (active)	64.4%	10.7%	10.3%	-1.67% (active)	-0.943% (active)	-29.1% (active)	30.7%	57.9	0.595% (active)	-43.1% (active)	38.2	-30.7% (active)	–	–	-42.7% (active)
CN1CCC(CNc2cc(C3(C(=O)Nc4cc(C(=O)Nc5ccc(Cl)c(C(F)(F)F)c5)ccc4F)CC3)ncn2)CC1	46.7	78.8%	7.95% (active)	–	–	96%	-23.9% (active)	-37.5% (active)	-26.7% (active)	-32% (active)	44.3%	81.1%	45.9	54.8%	29.4%	13.6	86.7%	63.7	20.1	–
CCN1CCN(c2nc3ccccc3c3c(=O)c4ccccc4sc23)CC1	59.1	41.6%	29.8%	–	–	37%	29.2%	2.07% (active)	-11.8% (active)	53.8%	36.9%	55.2%	59.9	36.3%	60.7%	52.6	–	54.5	22.8	68.7%
O=C(Nc1ccncc1)C(=O)c1cn(S(=O)(=O)c2cccc3ccccc23)c2ccccc12	46.9	92%	58.5%	–	60.4%	80%	59.5%	69%	–	43.1%	92.4%	79.6%	87.9	73.8%	88.2%	100	78.4%	70.9	87.2	102%
CC(=O)OCc1cc(-c2nc3ccccc3[nH]c2=O)nn1-c1ccc(Cl)cc1	104	105%	98.2%	–	–	100%	97.9%	87.6%	105%	89.1%	95.4%	96.1%	100	93.2%	116%	100	90.9%	92.7	102	–
CCOC(=O)CNC(=O)CCCCSc1ncnc2nc[nH]c12	108	99%	96.5%	–	96.1%	124%	113%	101%	90.6%	107%	108%	111%	115	–	112%	107	97.3%	100	104	90.1%
NC(=O)c1ccc(-c2cccc3c(=O)nc(N4CCOCC4)oc23)cc1	97.3	104%	89.2%	–	–	98.2%	98.6%	103%	92%	104%	101%	90.5%	103	103%	99.4%	97.2	97.3%	87.8	100	96.8%
CC[C@H](C)C(=O)O[C@H]1CCC=C2C=C[C@H](C)C(CCC3C[C@@H](O)CC(=O)O3)[C@H]21 (some centres undefined)	65.6	32.4%	70.1%	97.2%	-1.64% (active)	-33.8% (active)	82.3%	91.9%	15.5%	96.8%	45.2%	98.7%	70.9	–	112%	59.4	21.5%	105	–	–
COc1ccc(OC)c2c1C(=O)CC2C (centres undefined)	98.7	99.3%	83.7%	–	97.6%	–	101%	112%	113%	106%	105%	–	–	100%	101%	98.2	108%	98.8	113	–
